# TDP1 cell CPT = qHTS for Inhibitors of human tyrosyl-DNA phosphodiesterase 1 (TDP1): qHTS in cells in presence of CPT; AID 686979, 2013; Potency, µM (highest dose often 46.2 µM), for the others: top-dose activity change, negative = growth inhibition, actives largely listed as inhibitors; 12% of 420,000 active; chicken DT40 Tdp1-/-;hTDP1 cells + 20 nM CPT, ATP luminescence, 48 h; also: potency is read from the fitted curve at half-maximal effect; nearly all actives have a fitted effect of over 55% in size
#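 Cell growth measured by CellTiter-Glo luminescence after a minimum 48 h, 37 C compound exposure with 20 nM CPT in Tdp1-knockout DT40 cells stably expressing hTDP1, seeded 400/well; qHTS titration format.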
# IL-1B inflam inh = qHTS for Inhibitors of Inflammasome Signaling: IL-1-beta AlphaLISA Primary Screen; THP-1 LPS/ATP IL-1B secretion, AlphaLISA, 16 h; stronger effect = lower value; activity change, % at 57.5 µM; 4.7% of 360,000 active; AID 743279, 2014; in the data active = activity change below about -50%; inconclusive = mostly about -30% to -49%
#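 THP-1 cells pretreated 1 hr with compounds (up to 57.5 uM final), then stimulated with LPS (250 ng/mL final) plus ATP (1.25 mM final); secreted IL-1B measured by AlphaLISA after 16 hr, decreased signal indicating inhibition.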
# TDP1 cell noCPT = qHTS for Inhibitors of human tyrosyl-DNA phosphodiesterase 1 (TDP1): qHTS in cells in absence of CPT; AID 686978, 2013; 15% of 420,000 active; Potency, µM (doses to about 46.2 µM), inactives show top-dose activity change, negative = growth inhibition, actives largely listed as inhibitors; DT40 Tdp1-/- hTDP1 cells, no CPT, ATP luminescence, 48 h; also: potency is read from the fitted curve at half-maximal effect; nearly all actives have a fitted effect of over 55% in size
#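 Chicken DT40 Tdp1-/- cells complemented with human TDP1, screened without camptothecin (DMSO vehicle only), 400 cells/well. Compounds pin-transferred, cells incubated at 37 °C for at least 48 hr. Growth read as ATP-dependent luminescence (CellTiter-Glo, 30 min at RT).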
# HT1080 IDH1KD tx = qHTS for induction of synthetic lethality in tumor cells producing 2HG: qHTS for the HT-1080-IDH1KD cell line; HT-1080 IDH1 knockdown viability, ATP luminescence, 48 h; Potency, µM (doses to about 46.1 µM), for inactives: top-dose activity, negative = toxicity, hits mostly cytotoxic; 2% of 360,000 active;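 also: potency is read from the fitted curve at half-maximal effect; 0% = DMSO wells and -100% = cell-free medium wells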
#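 % activity derives from luminescence (CellTiter-Glo), normalised to DMSO and no-cell wells. HT-1080-IDH1KD cells, 750/well, had 48 h compound exposure at 37 °C.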
# HT1080-NT tox = qHTS for induction of synthetic lethality in tumor cells producing 2HG: qHTS for the HT-1080-NT fibrosarcoma cell line; HT-1080-NT fibrosarcoma viability, CellTiter-Glo ATP luminescence, 48 h; Potency, µM (highest dose often 46.1 µM), for the others: at the highest dose activity, negative = less viability, most hits filed as cytotoxic; 1.6% of 360,000 active; AID 686970, 2013;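 also: NT is the 2HG producing partner of a matched IDH1 knockdown line; potency is read from the fitted curve at half-maximal effect; 0% = DMSO-treated cells and -100% = media-only wells without cells; nearly all actives have a fitted effect of over 55% in size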
#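 HT-1080-NT; 750 cells/well; 5% FBS RPMI; 48 h compound, 37 degrees C; CellTiter-Glo luminescence; curve fitting and curve-class assignment.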
# * hit, by the source's call; ? = inconclusive; . = no result given; ! = a repeat was not active; [ ] = another dose, or the depositor's remark. Most compounds without a hit are left out; they make up all but 19% or so of the library. Unless noted, calls follow the shape of the dose curve; as a rule, active = well fitted curve in the direction sought with a large enough effect; inconclusive = small, poorly fitted or top-dose-only effect, or another doubt; inactive = no such curve, though single readings can be large; an effect the other way counts as inactive or inconclusive. Unless noted, % is scaled to controls: 0 for no effect and ±100 for the full control effect.
SMILES,TDP1 cell CPT,IL-1B inflam inh,TDP1 cell noCPT,HT1080 IDH1KD tx,HT1080-NT tox
CCOC(=O)[C@H]1[C@H]2COc3ccccc3[C@@H]2N2C(=O)CN(CC3CCCO3)C(=O)[C@@]12C (stereo partly drawn),8%,0,14%,13%,0%
CC(C)CCN(C)C1CCN(C(=O)Nc2c(F)cccc2F)CC1,2%,-6,-7%,-1%,0%
COC1=C(OC)C(=O)C(Sc2ccc3ccccc3c2)=CC1=O,1.3µM*,-104*,1.3µM*,16µM*,?
Cc1ccc(C)c(N2CCN(C(=O)c3cc(S(=O)(=O)N4CCC(C)CC4)cn3C)CC2)c1,16µM*,.,?,.,.
CCOc1ccc(CNC(=O)CCCn2c(=O)c3cccn3c3ccc(F)cc32)cc1,?,.,12µM*,.,.
CCc1c(C)nc2c(-c3ccccc3)c(-c3ccccc3)[nH]n2c1=O,2.3µM*,13,2.1µM*,3%,17%
CC(C)C[C@H](NC(=O)[C@@H]1Cc2c([nH]c3ccccc23)C2c3ccccc3C(=O)N21)C(=O)N1CCC[C@@H]1C(=O)O (stereo partly drawn),-1%,17,0%,9%,11%
COc1ccc(Cl)cc1NC(=O)CCc1nc(-c2ccccc2F)no1,23µM*!,15,16µM*,-11%,9%
O=C(CNC(=O)c1ccccc1)N/N=C/c1ccc([N+](=O)[O-])s1,?,?,?,-4%,-9%
CCOc1ccc2c(c1)c1nnc(SCC(=O)N3CCCCC3C)nc1n2C (stereo not drawn),23µM*,-6,23µM*,3%,1%
COCCNC(=S)Nc1ccc2[nH]c(=O)[nH]c2c1,1%,1,6%,0%,0%
COc1ccc(S(=O)(=O)Oc2ccc3ccccc3c2)cc1,16µM*,-13,29µM*,-6%,-21%
CC(C)c1c(C(=O)N/N=C/C2CC=CCC2)nnn1-c1nonc1N (stereo not drawn),-3%,5,14%,12%,6%
COc1cccc(CNC(=O)Cc2c(C)c3ccc(OC)c(C)c3oc2=O)c1,1%,.,-3%,.,.
C=CCn1c(=N)n(CC(=O)c2ccc(Cl)cc2)c2ccccc21,9.2µM*,-90*,?,-28%,-18%
Cc1cccc(/C(N)=N/OC(=O)CCc2ccccc2)c1,-2%,-23,-1%,18%,13%
Cc1cccc(CNC(=O)C2CCN(S(=O)(=O)c3ccc4c(c3)CCCN4C(=O)C3CCC3)CC2)c1,13µM*,.,8.2µM*,.,.
C/C(=N\NC(=O)c1cccc([N+](=O)[O-])c1)c1ccco1,-1%,14,6%,18%,18%
Cn1c(O)c(C(C#N)=C2N=c3ccccc3=N2)c2ccccc21,8.2µM*,30,12µM*,5%,9%
CCn1cc(C(=O)NCCc2ccc(Cl)cc2)c(=O)c2cc(S(=O)(=O)N3CCc4ccccc4C3)ccc21,-1%,.,?,.,.
Nc1c(N=O)c(=O)[nH]c(=O)n1-c1ccccc1,-7%,5,1%,7%,15%
Cc1cc(OC(C)C(=O)Nc2cccc(-c3nc4ccccc4o3)c2)cc(C)c1Cl (stereo not drawn),?,.,16µM*,.,.
Cn1cc([C@@H]2C[C@H]3CN(Cc4cccc(Cl)c4)C(=O)[C@]34CCCN24)c2ccccc21,?,0,?,?,-29%
CCN(Cc1ccccc1)S(=O)(=O)c1c(C)[nH]c(C)c1C(=O)N1CCCC1,-4%,0,-8%,-11%,-2%
CN(C)[C@@H]1C(=O)C(C(=O)NCN2CCCC2)=C(O)[C@@]2(O)C(=O)C3=C(O)c4c(O)cccc4[C@@](C)(O)C3C[C@@H]12 (stereo partly drawn),-15%[21.1 µM],.,-1%[21.1 µM],.,.
Cc1ccc(NC(=O)Cn2cccc2C2=NC(c3ccccc3)CO2)cc1C (stereo not drawn),?,17,?,0%,0%
CCOC(=O)C1CCCN(C(=O)Cn2cnc3sc(C)c(S(=O)(=O)N4CCOCC4)c3c2=O)C1 (stereo not drawn),0%,-53*,-9%,5%,13%

# Compound activity: PubChem, National Center for Advancing Translational Sciences (NCATS)
